Over roughly 16,000 sequences, “rpm ratio (pull-down/input)” has its median near 0.94; the highest 2% begin near 1.7. The list comes from a sample in which the highest values are over-represented; it also holds similar and randomly drawn sequences.

Here are results for 33 sequences from publication PMC12820563, “FoxP3 forms a head-to-head dimer in vivo and stabilizes its multimerization on adjacent microsatellites”.

This test deals with T1, MBP-FoxP1dN (Mus musculus, UniProt P58462 326-579).
T1 sequence: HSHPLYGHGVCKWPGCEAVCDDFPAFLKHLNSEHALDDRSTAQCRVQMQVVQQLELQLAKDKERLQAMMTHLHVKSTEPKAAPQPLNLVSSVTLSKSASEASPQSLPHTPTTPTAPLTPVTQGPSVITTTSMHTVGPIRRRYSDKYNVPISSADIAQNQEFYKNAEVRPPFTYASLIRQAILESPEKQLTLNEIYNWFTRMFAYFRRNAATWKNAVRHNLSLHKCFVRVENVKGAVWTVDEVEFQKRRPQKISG
Nature of the test: PD-seq (MBP pull-down with sequencing); 20 mM Tris-HCl pH 7.5, 100 mM NaCl, 1.5 mM MgCl2, 0.4 uM protein, 0.1 uM dsDNA library, 30 min, room temperature, amylose pull-down; high values mean tight binding. The settings on record: protein: recombinant; tags: His6-MBP; chain copies: 2; dsDNA, one strand shown. In a few lines:
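Amylose resin was used to capture complexes formed during 30 min at room temperature in Tris pH 7.5 buffer with NaCl and MgCl2 between 0.4 µM His6-MBP-tagged mouse FoxP3 or FoxP1 fragment lacking the N-terminus, expressed in E. coli, and 0.1 µM Klenow-filled double-stranded degenerate DNA library. After three washes, the DNA was released with proteinase K, barcoded by PCR and sequenced on Illumina. Binding is pooled-replicate reads-per-million enrichment, pull-down over input.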
For the sequence “GATGATTGTTCTCCCAGCTGATGAATTGGTGGTGTCGAGTAAACAAATTTTCCTAATCTTTCTGTTCAAGCGCCATCTAC”, the binding signal is 0.948 RPM ratio (pull-down/input).
As for “GATGATTGTTCTCCCAGCTGATGAATTTATCCCTTCGAGTAAACAAATTTTCCTAATCTTTCTGTTCAAGCGCCATCTAC”, the figure is 1.05 RPM ratio (pull-down/input); as for “GATGATTGTTCTCCCAGCTGATGAATTCCTTTAGTCGAGTAAACAAATTTTCCTAATCTTTCTGTTCAAGCGCCATCTAC”, 0.819 RPM ratio (pull-down/input).
With “GATGATTGTTCTCCCAGCTGATGAATTATGATGATCGAGTAAACAAATTTTCCTAATCTTTCTGTTCAAGCGCCATCTAC”, the binding signal was 1.15 RPM ratio (pull-down/input).
In the case of “GATGATTGTTCTCCCAGCTGATGAATTCTATACGTCGAGTAAACAAATTTTCCTAATCTTTCTGTTCAAGCGCCATCTAC”, the binding signal was 0.962 RPM ratio (pull-down/input).
As to “GATGATTGTTCTCCCAGCTGATGAATTCAGGTTGTCGAGTAAACAAATTTTCCTAATCTTTCTGTTCAAGCGCCATCTAC”, the binding signal was 1 RPM ratio (pull-down/input).
As for “GATGATTGTTCTCCCAGCTGATGAATTTTGATATTCGAGTAAACAAATTTTCCTAATCTTTCTGTTCAAGCGCCATCTAC”, the figure is 1.19 RPM ratio (pull-down/input); as for “GATGATTGTTCTCCCAGCTGATGAATTGCAGATGTCGAGTAAACAAATTTTCCTAATCTTTCTGTTCAAGCGCCATCTAC”, 1.27 RPM ratio (pull-down/input); as for “GATGATTGTTCTCCCAGCTGATGAATTTAGATGCTCGAGTAAACAAATTTTCCTAATCTTTCTGTTCAAGCGCCATCTAC”, 1.78 RPM ratio (pull-down/input).
Under “GATGATTGTTCTCCCAGCTGATGAATTGAACTTTTCGAGTAAACAAATTTTCCTAATCTTTCTGTTCAAGCGCCATCTAC” stands 0.887 RPM ratio (pull-down/input).
As for “GATGATTGTTCTCCCAGCTGATGAATTAACGCTGTCGAGTAAACAAATTTTCCTAATCTTTCTGTTCAAGCGCCATCTAC”, the figure is 0.97 RPM ratio (pull-down/input); as for “GATGATTGTTCTCCCAGCTGATGAATTTATGTTATCGAGTAAACAAATTTTCCTAATCTTTCTGTTCAAGCGCCATCTAC”, 2.22 RPM ratio (pull-down/input).
As to “GATGATTGTTCTCCCAGCTGATGAATTGTTGATGTCGAGTAAACAAATTTTCCTAATCTTTCTGTTCAAGCGCCATCTAC”, the binding signal was 2.27 RPM ratio (pull-down/input).
As for “GATGATTGTTCTCCCAGCTGATGAATTTTTAAGTTCGAGTAAACAAATTTTCCTAATCTTTCTGTTCAAGCGCCATCTAC”, the figure is 0.97 RPM ratio (pull-down/input); as for “GATGATTGTTCTCCCAGCTGATGAATTGTTATAATCGAGTAAACAAATTTTCCTAATCTTTCTGTTCAAGCGCCATCTAC”, 1.59 RPM ratio (pull-down/input); as for “GATGATTGTTCTCCCAGCTGATGAATTGAGAGTCTCGAGTAAACAAATTTTCCTAATCTTTCTGTTCAAGCGCCATCTAC”, 0.741 RPM ratio (pull-down/input).
As for “GATGATTGTTCTCCCAGCTGATGAATTTGCTGTATCGAGTAAACAAATTTTCCTAATCTTTCTGTTCAAGCGCCATCTAC”, the figure is 1.16 RPM ratio (pull-down/input); as for “GATGATTGTTCTCCCAGCTGATGAATTCACCATATCGAGTAAACAAATTTTCCTAATCTTTCTGTTCAAGCGCCATCTAC”, 0.984 RPM ratio (pull-down/input).
For the sequence “GATGATTGTTCTCCCAGCTGATGAATTACAAAAATCGAGTAAACAAATTTTCCTAATCTTTCTGTTCAAGCGCCATCTAC”, the binding signal is 1.59 RPM ratio (pull-down/input).
As for “GATGATTGTTCTCCCAGCTGATGAATTATACCCGTCGAGTAAACAAATTTTCCTAATCTTTCTGTTCAAGCGCCATCTAC”, the figure is 0.898 RPM ratio (pull-down/input).
Turning to “GATGATTGTTCTCCCAGCTGATGAATTAGACAGTTCGAGTAAACAAATTTTCCTAATCTTTCTGTTCAAGCGCCATCTAC”, the binding signal is 0.913 RPM ratio (pull-down/input).
Under “GATGATTGTTCTCCCAGCTGATGAATTAATATTTTCGAGTAAACAAATTTTCCTAATCTTTCTGTTCAAGCGCCATCTAC” stands 1.78 RPM ratio (pull-down/input); under “GATGATTGTTCTCCCAGCTGATGAATTTGTTGTGTCGAGTAAACAAATTTTCCTAATCTTTCTGTTCAAGCGCCATCTAC”, 2.48 RPM ratio (pull-down/input).
In the case of “GATGATTGTTCTCCCAGCTGATGAATTAGCAGTCTCGAGTAAACAAATTTTCCTAATCTTTCTGTTCAAGCGCCATCTAC”, the binding signal was 0.877 RPM ratio (pull-down/input).
Under “GATGATTGTTCTCCCAGCTGATGAATTTCTTTTGTCGAGTAAACAAATTTTCCTAATCTTTCTGTTCAAGCGCCATCTAC” stands 0.952 RPM ratio (pull-down/input).
Consider “GATGATTGTTCTCCCAGCTGATGAATTGTTGACATCGAGTAAACAAATTTTCCTAATCTTTCTGTTCAAGCGCCATCTAC”, for which the binding signal was 2.54 RPM ratio (pull-down/input).
Under “GATGATTGTTCTCCCAGCTGATGAATTTCTGTTTTCGAGTAAACAAATTTTCCTAATCTTTCTGTTCAAGCGCCATCTAC” stands 2.32 RPM ratio (pull-down/input).
As for “GATGATTGTTCTCCCAGCTGATGAATTCTATTTTTCGAGTAAACAAATTTTCCTAATCTTTCTGTTCAAGCGCCATCTAC”, the figure is 1.61 RPM ratio (pull-down/input); as for “GATGATTGTTCTCCCAGCTGATGAATTACTACAATCGAGTAAACAAATTTTCCTAATCTTTCTGTTCAAGCGCCATCTAC”, 1.55 RPM ratio (pull-down/input).
Regarding “GATGATTGTTCTCCCAGCTGATGAATTCCTGTTTTCGAGTAAACAAATTTTCCTAATCTTTCTGTTCAAGCGCCATCTAC”, the binding signal was 2.04 RPM ratio (pull-down/input).
Consider “GATGATTGTTCTCCCAGCTGATGAATTCCCGCCCTCGAGTAAACAAATTTTCCTAATCTTTCTGTTCAAGCGCCATCTAC”, for which the binding signal is 0.758 RPM ratio (pull-down/input).
“GATGATTGTTCTCCCAGCTGATGAATTTCTAGCATCGAGTAAACAAATTTTCCTAATCTTTCTGTTCAAGCGCCATCTAC”: the binding signal is 1.06 RPM ratio (pull-down/input).
Regarding “GATGATTGTTCTCCCAGCTGATGAATTCTTTTTTTCGAGTAAACAAATTTTCCTAATCTTTCTGTTCAAGCGCCATCTAC”, the binding signal was 1.07 RPM ratio (pull-down/input).
